Screens (PubChem)
In the library only some 5.9% were active in any assay of this set; here they are far more common.
S2 tox: cell viability loss in ATXN counter-screen | S2 cells (HEK-293 line with an ATXN2-luciferase reporter) viability, CellTiter-Fluor protease fluorescence, 24 h | hit rate 0.49% among 400,000 | Potency, µM (doses to about 56.7 µM), most hits filed as cytotoxic; further: nearly all actives have a fitted effect of over 40% in size
TGFb SMAD3 inh: blocks TGF-b signaling | hit rate 1.2% among 410,000 | HepG2 CAGA-GFP TGF-b/SMAD3 reporter, GFP fluorescence, 18 h; TGF-beta stimulated, 500 pg/mL final | Potency, µM (top dose mostly 46.1 µM), without a hit: at the highest dose activity, negative = inhibition, actives largely listed as inhibitors | AID 588855; further: on the % scale 0 is the no-effect control and ±100 the full control effect; nearly all actives have a fitted effect of over 65% in size
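Inhibition of TGF-beta-driven CAGA-GFP reporter expression in HEPG2 cells is measured by cellular GFP fluorescence after 18 h stimulation with 500 pg/mL recombinant TGF-beta in 1% FBS medium at 37 degrees C.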
KB-3-1 tox: kills parental KB-3-1 adenocarcinoma cells. Potency, µM (highest dose often 46.1 µM), most hits filed as cytotoxic. KB-3-1 viability, CellTiter-Glo ATP luminescence, 72 h. hit rate 1.4% among 400,000; further: on the % scale 0 is the no-effect control and ±100 the full control effect; nearly all actives have a fitted effect of over 60% in size
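Screening of KB-3-1 cells (DMEM, 10% FBS, phenol-red free) ran from lowest to highest compound concentration; after 72 h at 37 °C viability was read luminescently and curves fitted.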
HepG2 tox: kills HepG2 cells in TGF-b inhibitor counter-screen | AID 588856 | Potency, µM (top dose mostly 46.1 µM), for the others: at the top dose activity change, negative = cytotoxicity, hits mostly cytotoxic | hit rate 0.76% among 410,000 | HepG2 CAGA-GFP viability, ATP luminescence, 18 h
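HepG2 CAGA-GFP cells (1000/well, DMEM with 1% FBS) received compound, then TGF-beta at 500 pg/mL final, and were incubated 18 hours at 37 degrees C. Viability was read by CellTiter-Glo luminescence. Media-only wells were set as complete cell-killing and DMSO as no toxicity.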
ATXN2 expr inh: reduces ATXN2 reporter expression in HEK-293 cells. HEK-293 ATXN2-luciferase reporter, luminescence, 24 h. Potency, µM (series often up to 57 µM), for the others: top-dose activity change, negative = inhibition, actives largely listed as inhibitors. hit rate 0.72% among 360,000; further: on the % scale 0 is the no-effect control and ±100 the full control effect; nearly all actives have a fitted effect of over 55% in size
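ATXN2-luciferase reporter cells (luciferase flanked by upstream and downstream ATXN2 gene portions) were treated 24 h at 37 °C with compounds at up to 57 uM. SteadyGlo luminescence gave expression; GF-AFC fluorescence gave viability.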
KB-V1 MDR tox: kills drug-selected multidrug resistant KB-V1 cells; KB-V1 MDR cells viability, CellTiter-Glo, 72 h; Potency, µM (top dose mostly 46.1 µM), usual class: cytotoxic; hit rate 3.4% among 400,000; AID 1347076; further: on the % scale 0 is the no-effect control and ±100 the full control effect; nearly all actives have a fitted effect of over 60% in size
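Cytotoxicity via CellTiter-Glo luminescence after 72 h compound exposure at 37 degrees C. Cells: drug-selected KB-V1 line, DMEM phenol-red free plus 10% FBS. Compounds tested at multiple concentrations; normalized data fitted to concentration-effect curves.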
* hit, by the source's call. The call rests on the fitted dose curve; in most records, active means well fitted curve in the direction sought with a large enough effect; inconclusive means small, poorly fitted or top-dose-only effect, or another doubt; inactive means no such curve, though single readings can be large; an effect the other way counts as inactive or inconclusive. Potency means the concentration at half of the fitted maximal effect.

What do the screens show for `C=C(C)C1CC=C(C)/C(=N/NC(=O)c2ccc(NC(=O)CC)cc2)C1` (stereo not given)?
S2 tox: inactive; TGFb SMAD3 inh: 18.5%; KB-3-1 tox: inactive; HepG2 tox: -1.8%; ATXN2 expr inh: 7.9%; KB-V1 MDR tox: 14.6µM*

What do the screens show for `O=C(NC(c1cccnc1)C(F)(F)F)c1cc(COc2ccc3c(c2)CCCC3)on1` (stereo not given)?
S2 tox: inconclusive; TGFb SMAD3 inh: 11.2µM*; KB-3-1 tox: 20.6µM*; HepG2 tox: -26.2%; ATXN2 expr inh: -17.0%; KB-V1 MDR tox: inconclusive

How did Cc1ccc(NC(=O)CN2C(=O)COc3ccc(S(=O)(=O)Nc4ccccc4)cc32)c(C)c1 do in these assays?
S2 tox: inconclusive; TGFb SMAD3 inh: inconclusive; KB-3-1 tox: inactive; HepG2 tox: -8.9%; ATXN2 expr inh: 9.6%; KB-V1 MDR tox: inactive

How did Cc1ccc(N2CCN(C(=O)c3cc4cc5ccc(C)cc5nc4s3)CC2C)cc1 (stereo not given) do in these assays?
S2 tox: inactive; TGFb SMAD3 inh: inconclusive; KB-3-1 tox: inactive; HepG2 tox: -4.2%; ATXN2 expr inh: 12.4%; KB-V1 MDR tox: inactive

What do the screens show for `CC(=O)c1ccc(NC(=O)C2CCN(S(=O)(=O)c3ccc4c(c3)CCCN4C(=O)C3CCC3)CC2)cc1`?
S2 tox: inactive; TGFb SMAD3 inh: -8.2%; KB-3-1 tox: inactive; HepG2 tox: -28.0%; ATXN2 expr inh: 6.4%; KB-V1 MDR tox: inactive

What do the screens show for `O=C1CC(C(=O)N2CCCC(c3nc(-c4ccncc4)ncc3-c3ccccc3)C2)C2(CCCCC2)O1` (stereo not given)?
S2 tox: inactive

How did N=C1C=CC(=C(c2ccc(N)cc2)c2ccc(N)cc2)C=C1 do in these assays?
TGFb SMAD3 inh: inconclusive; KB-3-1 tox: 3.66µM*; HepG2 tox: -28.0%; ATXN2 expr inh: inconclusive; KB-V1 MDR tox: inactive

How did CC(C)Oc1ccc(CNC(=O)c2ccc(CN3CC(=O)N4CCCCC4C3=O)cc2)cc1 (stereo not given) do in these assays?
S2 tox: inactive; TGFb SMAD3 inh: 6.1%; KB-3-1 tox: inactive; HepG2 tox: 0.8%; ATXN2 expr inh: 1.3%; KB-V1 MDR tox: inactive

How did C[C@H]1C[C@H]2[C@@H]3CCC4=CC(=O)C=C[C@]4(C)[C@H]3C(=O)C[C@]2(C)[C@@]1(O)C(=O)CO do in these assays?
S2 tox: inactive; ATXN2 expr inh: -0.3%

Results for Cc1ccc(S(=O)(=O)Nc2cccc(-c3ccc4nncn4n3)c2)cc1 ?
S2 tox: inactive; TGFb SMAD3 inh: -19.7%; KB-3-1 tox: 3.66µM*; HepG2 tox: -11.6%; ATXN2 expr inh: -15.9%; KB-V1 MDR tox: 16.4µM*

What do the screens show for `Cc1ccc2nc(N)[nH]c(=O)c2c1Sc1ccncc1`?
S2 tox: inactive; ATXN2 expr inh: 12.6µM*

How did Cc1ccc(-n2cnc3c(=O)[nH]cnc32)cc1 do in these assays?
S2 tox: inactive; TGFb SMAD3 inh: 13.6%; KB-3-1 tox: inconclusive; HepG2 tox: 7.6%; ATXN2 expr inh: 1.3%; KB-V1 MDR tox: 9.2µM*

Results for C=CCn1c(SCC(=O)N2CCCCCC2)nc2ccccc2c1=O ?
S2 tox: inactive; TGFb SMAD3 inh: -4.7%; KB-3-1 tox: inactive; HepG2 tox: -21.2%; ATXN2 expr inh: 18.0%; KB-V1 MDR tox: inactive

What do the screens show for `N#C/C(=C\C=C\c1ccccc1[N+](=O)[O-])C(=O)NCc1ccccc1`?
S2 tox: inconclusive; TGFb SMAD3 inh: 12.6µM*; KB-3-1 tox: 16.4µM*; HepG2 tox: -130.3%; ATXN2 expr inh: 28.2µM*; KB-V1 MDR tox: inconclusive

How did Cc1cc(C)c(C(=O)/C=C/c2cccs2)c(=O)[nH]1 do in these assays?
S2 tox: inactive; TGFb SMAD3 inh: -1.9%; KB-3-1 tox: inactive; HepG2 tox: -13.1%; ATXN2 expr inh: -9.1%; KB-V1 MDR tox: inconclusive

Results for COC1=C2C[C@H](C)C[C@H](OC)[C@@H](O)[C@@H](C)C=C(C)[C@H](OC(N)=O)[C@@H](OC)C=CC=C(C)C(=O)NC(=CC1=O)C2=O ?
TGFb SMAD3 inh: inconclusive; KB-3-1 tox: inconclusive; HepG2 tox: -41.0%; KB-V1 MDR tox: inactive

How did CC(C)OC(=O)C1=CN(C(=O)c2ccc(F)c(F)c2)CC(C)(C)c2c1[nH]c1ccccc21 do in these assays?
ATXN2 expr inh: 5.7%

What do the screens show for `Cc1ccc(S(=O)(=O)Nc2ccccc2-c2ccccc2)cc1`?
S2 tox: inconclusive; TGFb SMAD3 inh: -12.4%; KB-3-1 tox: 3.26µM*; HepG2 tox: -8.6%; ATXN2 expr inh: -20.9%; KB-V1 MDR tox: inconclusive

What do the screens show for `NNC(=O)CSc1nnnn1-c1ccccc1`?
S2 tox: inactive; TGFb SMAD3 inh: 14.1%; KB-3-1 tox: inactive; HepG2 tox: -0.8%; KB-V1 MDR tox: inactive

Results for Cc1cccnc1C(NC(=O)C1CCN(CCOc2ccc(Cl)cc2Cl)CC1)c1ccc(Cl)cc1 (stereo not given) ?
S2 tox: 25.1µM*; TGFb SMAD3 inh: inconclusive; KB-3-1 tox: inconclusive; HepG2 tox: -41.8%; ATXN2 expr inh: 20µM*; KB-V1 MDR tox: inconclusive

Results for CC(=O)Oc1ccccc1Cn1c(C)c(C(=O)NCc2cccc([N+](=O)[O-])c2)sc1=O ?
S2 tox: inactive; TGFb SMAD3 inh: inconclusive; KB-3-1 tox: inactive; HepG2 tox: -10.3%; ATXN2 expr inh: -14.9%; KB-V1 MDR tox: 18.4µM*

Results for NCCc1c(-c2ccccc2)n(-c2ccccc2)c2ccccc12 ?
S2 tox: inconclusive; TGFb SMAD3 inh: inconclusive; KB-3-1 tox: inactive; HepG2 tox: 20µM*; ATXN2 expr inh: 28.2µM*; KB-V1 MDR tox: inconclusive

How did COc1ccc(NC(=O)CN2CCC(C(=O)c3ccc(C)cc3)CC2)c(OC)c1 do in these assays?
S2 tox: inconclusive; TGFb SMAD3 inh: 18.1%; KB-3-1 tox: inactive; HepG2 tox: -4.0%; ATXN2 expr inh: -17.7%; KB-V1 MDR tox: inactive

Results for COC(=O)Cc1ccc(OC2(C)CCN(Cc3ccccc3)C2)cc1 (stereo not given) ?
S2 tox: inactive; TGFb SMAD3 inh: -4.3%; KB-3-1 tox: inactive; HepG2 tox: 0.0%; ATXN2 expr inh: 3.4%; KB-V1 MDR tox: inactive

Results for COc1ccc(-n2cnc3cc(N)ccc32)cc1 ?
S2 tox: inactive; TGFb SMAD3 inh: 21.5%; KB-3-1 tox: inactive; HepG2 tox: 5.0%; ATXN2 expr inh: 57.5%; KB-V1 MDR tox: inactive

What do the screens show for `CCCCc1ccc(NC(=O)Nc2cnccn2)cc1`?
S2 tox: inactive; TGFb SMAD3 inh: -16.2%; KB-3-1 tox: 11.6µM*; HepG2 tox: 0.1%; ATXN2 expr inh: 25.9%; KB-V1 MDR tox: inconclusive
